Reference: PubChem BioAssay (EPA / NIEHS)
Records with an inconclusive call do not appear. Calls of active or inactive are those of the source. How the source made its calls, unless noted: active means hit-call score of the fitted dose curve at least 0.9, where 1 is the maximum; inactive means score below 0.9.

test system: not listed separately; assay: ATG_M_32_TRANS: Attagene TRANS-FACTORIAL HepG2 Assay for M32 Transcription Factor (Internal Marker) (AID 2282984; active means hit-call score of the fitted dose curve at least 0.9, where 1 is the maximum;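 further: transcript level of a background control reporter unit measured by RT-PCR and capillary electrophoresis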); details: HepG2 Attagene TRANS M32 internal marker reporter
In short: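 Internal-marker readout from a multiplexed transcription reporter panel. HepG2 cells were transfected with GAL4-UAS reporter units, treated 24 hours, and reporter transcript levels determined by fluorescence after RT-PCR and capillary separation.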

| SMILES | outcome |
| --- | --- |
| COc1ccccc1C=O | inactive |
| CC1CCCCC1 | inactive |
| NCC(F)(F)C(F)(F)C(F)(F)C(F)(F)C(F)(F)C(F)(F)C(F)(F)C(F)(F)F | inactive |
| Cc1cc(O)c(C(C)(C)C)cc1C(C)(C)C | inactive |
| O=C(O)C(F)(F)C(F)(F)C(F)(F)C(F)(F)C(F)(F)C(F)(F)C(F)F | inactive |
| CCOCOCC | inactive |
| CCCCCCCCCCCC(=O)Cl | inactive |
| OCC(F)(F)C(F)(F)C(F)(F)C(F)(F)C(F)(F)C(F)(F)CO | inactive |
| O=C1c2ccccc2C(=O)c2c(Cl)cccc21 | inactive |
| NC(=O)C(F)(F)C(F)(F)C(F)(F)C(F)(F)C(F)(F)C(F)(F)C(F)(F)F | inactive |
| NS(=O)(=O)C(F)(F)C(F)(F)C(F)(F)C(F)(F)C(F)(F)C(F)(F)F | inactive |
| CC(C)C(=O)OCc1ccccc1 | inactive |

biological target: Nuclear receptor subfamily 4 group A member 2 (Homo sapiens) (UniProt P43354); assay: ATG_NURR1_TRANS: Attagene TRANS-FACTORIAL HepG2 Assay for human Nuclear Receptor Related Protein 1 (NURR1) (AID 2282985; active means hit-call score of the fitted dose curve at least 0.9, where 1 is the maximum); details: HepG2 Attagene TRANS reporter, mRNA readout
In short: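 Endpoint: reporter mRNA increase relative to DMSO. HepG2 cells transfected with reporter units, treated 24 h; RNA processed by RT-PCR, labelling, HpaI digestion and capillary electrophoresis.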

Sequence of Nuclear receptor subfamily 4 group A member 2 (Homo sapiens) (P43354 whole entry, looked up): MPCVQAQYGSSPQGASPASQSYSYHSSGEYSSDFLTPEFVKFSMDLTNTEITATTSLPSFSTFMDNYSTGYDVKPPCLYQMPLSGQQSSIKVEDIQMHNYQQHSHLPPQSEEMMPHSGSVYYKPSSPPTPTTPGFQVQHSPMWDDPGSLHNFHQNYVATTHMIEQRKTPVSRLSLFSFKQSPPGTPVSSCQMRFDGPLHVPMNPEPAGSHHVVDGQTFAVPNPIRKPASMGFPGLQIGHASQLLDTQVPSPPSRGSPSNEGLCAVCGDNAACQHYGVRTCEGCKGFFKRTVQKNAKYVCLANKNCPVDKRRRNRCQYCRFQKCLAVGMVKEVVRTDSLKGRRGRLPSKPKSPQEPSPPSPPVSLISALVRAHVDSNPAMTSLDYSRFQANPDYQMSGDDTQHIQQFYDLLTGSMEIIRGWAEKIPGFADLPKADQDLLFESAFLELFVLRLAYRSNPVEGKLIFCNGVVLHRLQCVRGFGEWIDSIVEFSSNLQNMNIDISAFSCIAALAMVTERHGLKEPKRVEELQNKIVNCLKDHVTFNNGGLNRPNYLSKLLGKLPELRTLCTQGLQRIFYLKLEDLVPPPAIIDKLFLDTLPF

| SMILES | outcome | AC50 |
| --- | --- | --- |
| Cc1ccc(O)cn1 | inactive |  |
| F[Si-2](F)(F)(F)(F)F | inactive |  |
| COc1ccccc1C=O | inactive |  |
| NCC(F)(F)C(F)(F)C(F)(F)C(F)(F)C(F)(F)C(F)(F)C(F)(F)C(F)(F)F | inactive |  |
| CCN(CC)c1ccc(C=O)c(O)c1 | inactive |  |
| O=C(O)CCC(F)(F)C(F)(F)C(F)(F)C(F)(F)C(F)(F)C(F)(F)C(F)(F)F | inactive |  |
| CC(C)(C)c1cc(CCC(=O)NCCCCCCNC(=O)CCc2cc(C(C)(C)C)c(O)c(C(C)(C)C)c2)cc(C(C)(C)C)c1O | inactive |  |
| CN(C)C(C)(C)CO | inactive |  |
| O=S(=O)(O)CCC(F)(F)C(F)(F)C(F)(F)C(F)(F)C(F)(F)C(F)(F)C(F)(F)C(F)(F)F | inactive |  |
| CCOCOCC | inactive |  |
| CCCCCCCCCCCC(=O)Cl |  | 67.6 µM (active) |
| OCC(F)(F)C(F)(F)C(F)(F)C(F)(F)C(F)(F)C(F)(F)CO | inactive |  |
| O=C1C=CC(=O)N1c1ccc(Cc2ccc(N3C(=O)C=CC3=O)cc2)cc1 | inactive |  |
| FC(F)(F)C(F)(F)C(F)(F)C(F)(F)C(F)(F)C(F)(F)CC[Si](Cl)(Cl)Cl | inactive |  |
| C=CC(=O)OCC(F)(F)C(F)(F)C(F)(F)C(F)(F)C(F)(F)C(F)(F)C(F)(F)C(F)F | inactive |  |

biological target: Transcriptional activator Myb (Homo sapiens) (UniProt P10242); assay: ATG_Myb_CIS: Attagene CIS-FACTORIAL HepG2 Assay for human Myeloblastosis (Myb) Proto-Oncogene Transcription Factor (AID 2282986); details: HepG2 Attagene CIS-FACTORIAL Myb reporter transcription; actives raise or lower the signal
In short: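 Reporter mRNA is quantified by RT-PCR and capillary electrophoresis 24 h after dosing HepG2 cells transfected with cis-regulated reporter units, which track endogenous transcription factor activity. Gain and loss of signal are fitted versus DMSO baseline.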

Sequence of Transcriptional activator Myb (Homo sapiens) (P10242 whole entry, looked up): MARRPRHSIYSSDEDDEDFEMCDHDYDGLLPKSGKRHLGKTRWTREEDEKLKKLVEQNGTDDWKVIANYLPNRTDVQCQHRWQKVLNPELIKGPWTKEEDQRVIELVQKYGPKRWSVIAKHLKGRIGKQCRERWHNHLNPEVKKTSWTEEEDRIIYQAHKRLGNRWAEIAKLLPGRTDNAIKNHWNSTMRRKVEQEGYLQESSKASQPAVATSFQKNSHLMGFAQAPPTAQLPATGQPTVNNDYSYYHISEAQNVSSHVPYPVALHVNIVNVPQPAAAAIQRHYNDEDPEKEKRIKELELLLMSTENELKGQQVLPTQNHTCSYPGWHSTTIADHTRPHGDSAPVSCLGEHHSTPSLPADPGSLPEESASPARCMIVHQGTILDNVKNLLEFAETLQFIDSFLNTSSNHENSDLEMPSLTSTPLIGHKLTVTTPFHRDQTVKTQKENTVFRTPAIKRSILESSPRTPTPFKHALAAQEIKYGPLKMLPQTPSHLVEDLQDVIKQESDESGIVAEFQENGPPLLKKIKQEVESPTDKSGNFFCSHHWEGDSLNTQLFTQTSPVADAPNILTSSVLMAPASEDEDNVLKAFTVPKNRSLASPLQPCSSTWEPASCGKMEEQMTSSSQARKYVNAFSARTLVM

| SMILES | outcome |
| --- | --- |
| Cc1ccc(O)cn1 | inactive |
| C[Si](C)O[Si](C)C | inactive |
| F[Si-2](F)(F)(F)(F)F | inactive |
| CCOC(OCC)OCC | inactive |
| COc1ccccc1C=O | inactive |
| CC1CCCCC1 | inactive |
| CCC(Cc1c(I)cc(I)c(N)c1I)C(=O)O (centres undefined) | inactive |
| NCC(F)(F)C(F)(F)C(F)(F)C(F)(F)C(F)(F)C(F)(F)C(F)(F)C(F)(F)F | inactive |
| CCN(CC)c1ccc(C=O)c(O)c1 | inactive |
| CCCCOC(=O)C(C)O (centres undefined) | inactive |
| O=C(Cl)c1ccc(Cl)cc1Cl | inactive |
| O=C(O)CCC(F)(F)C(F)(F)C(F)(F)C(F)(F)C(F)(F)C(F)(F)C(F)(F)F | inactive |
| CC(C)(C)c1cc(CCC(=O)NCCCCCCNC(=O)CCc2cc(C(C)(C)C)c(O)c(C(C)(C)C)c2)cc(C(C)(C)C)c1O | inactive |
| CCc1ccc(C)nc1 | inactive |
| CN(C)C(C)(C)CO | inactive |
| O=S(=O)(O)CCC(F)(F)C(F)(F)C(F)(F)C(F)(F)C(F)(F)C(F)(F)C(F)(F)C(F)(F)F | inactive |
| Cc1cc(O)c(C(C)(C)C)cc1C(C)(C)C | inactive |
| O=C(O)C(F)(F)C(F)(F)C(F)(F)C(F)(F)C(F)(F)C(F)(F)C(F)F | inactive |
| CCOCOCC | inactive |

| SMILES | outcome |
| --- | --- |
| CCCCCCCCCCCC(=O)Cl | inactive |
| OCC(F)(F)C(F)(F)C(F)(F)C(F)(F)C(F)(F)C(F)(F)CO | inactive |
| O=C1c2ccccc2C(=O)c2c(Cl)cccc21 | inactive |
| CC1=CCC2C(=O)OC(=O)C2C1 (centres undefined) | inactive |
| NC(=O)C(F)(F)C(F)(F)C(F)(F)C(F)(F)C(F)(F)C(F)(F)C(F)(F)F | inactive |
| O=C1C=CC(=O)N1c1ccc(Cc2ccc(N3C(=O)C=CC3=O)cc2)cc1 | inactive |
| NS(=O)(=O)C(F)(F)C(F)(F)C(F)(F)C(F)(F)C(F)(F)C(F)(F)F | inactive |
| CCN(CC)c1ccc(N=Nc2ccccc2)cc1 | inactive |
| C=CCOC(=O)CC(C)C | inactive |
| CCCCCCCCCCCCCC[P+](CCCC)(CCCC)CCCC | inactive |
| O=C(O)C(F)(F)C(F)(F)C(F)(F)OC(F)(C(F)(F)F)C(F)(F)F | inactive |
| CC(C)C(=O)OCc1ccccc1 | inactive |
| CCCCCCCCCCCCC[N+](C)(C)Cc1ccccc1 | inactive |
| FC(F)(F)C(F)(F)C(F)(F)C(F)(F)C(F)(F)C(F)(F)CC[Si](Cl)(Cl)Cl | inactive |
| C=CC(=O)OCC(F)(F)C(F)(F)C(F)(F)C(F)(F)C(F)(F)C(F)(F)C(F)(F)C(F)F | inactive |
| CCc1cccc(C)c1N(C(=O)C(=O)O)C(C)COC (centres undefined) | inactive |
| CC(=O)C=O | inactive |
| O=C(c1ccccc1)c1ccc(O)cc1O | inactive |
